Compound activity deposited in PubChem BioAssay by several laboratories.
esBAF inh = blocks esBAF chromatin remodeling in mouse ES cells. 2% of 350,000 active. Bmi1-luciferase knock-in reporter, 24 h; 100% = twice the neutral-well signal. reporter increase, % at 12.5 µM; in the data active means activation above about 40%; inconclusive means no clear call, values can overlap the other calls;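 further: a rise in the Bmi1 reporter signal indicates esBAF inhibition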
697 NFkB inh = inhibitors of the PMA/ionomycin-induced NF-kB reporter in 697 B cells; 697 B-cell NF-kB luciferase reporter, 16 h; inhibition, % at 4 µM; 0.33% of 330,000 active; in the data active means inhibition above about 35%
Jurkat NFkB inh = inhibitors of the PMA/ionomycin-induced NF-kB reporter in Jurkat cells. inhibition, % at 4 µM. PMA/ionomycin-induced NF-kB luciferase reporter, luminescence. AID 435003. 0.53% of 330,000 active; in the data active means inhibition above about 50%
SMARCA2 activ = activators of SMARCA2 function. 1% of 370,000 active. activation, % at 9.1 µM. MG213 cells, MMTV-luciferase reporter, dexamethasone, overnight. AID 652017; in the data active means activation above about 7.8%
Gli-Sufu block = Gli-Sufu pathway antagonism; Sufu-KO-LIGHT fibroblasts, Gli luciferase reporter luminescence; inhibition, % at 5 µM; 0.74% of 340,000 active; AID 588413;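 active means inhibition above about 55%, limit read from the data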
A number is an active result; 0 = inactive; ? = inconclusive; - = no result given. In the library only some 3.3% were active in any assay of this set; here they are far more common.

SMILES	esBAF inh	697 NFkB inh	Jurkat NFkB inh	SMARCA2 activ	Gli-Sufu block
Cc1n[nH]c(=S)n1/N=C/c1ccccc1OCc1ccc(Cl)cc1	52	0	0	0	0
O=C1C(Cl)=C(NCCc2ccccc2)C(=O)c2ccccc21	0	-	-	0	0
CCc1ccccc1NC(=O)c1cnc2n(c1=O)CCS2	0	0	0	0	0
COc1ccc(C(=O)N/N=C/c2ccc3cccc(OCc4ccccc4)c3n2)cc1	64	0	0	0	0
CCOc1ccc(N=C2Sc3nc4ccc(C)cc4cc3CN2CCOC)cc1	54.1	0	0	0	0
Cc1nn(-c2ccccc2)c(C)c1C(=O)OCC(=O)Nc1ccccc1C(F)(F)F	46	0	0	0	0
COc1ccc([C@@H]2CC(=O)c3c(O)cc(O)cc3O2)cc1O	54.1	0	0	0	0
CC(C)NC(=O)N(C)C[C@@H]1Oc2cc(C#C[C@@H](C)O)ccc2S(=O)(=O)N([C@@H](C)CO)C[C@@H]1C	0	-	-	-	-
CCOC(=O)Cc1cnc(NC(=O)CSc2nc(N)cc(=O)[nH]2)s1	0	0	0	0	0
N#C/C(=N\Nc1ccccc1F)C(=N)N1CCCCC1	-	0	0	0	0
COc1cccc(C(=O)NCCn2ccc3ccccc32)c1	71	0	0	0	0
Cc1ccc(-c2nnc(SCC(C)C)n2C)cc1	55	0	0	0	0
O=C(NCC[C@@H]1CC[C@H](NC(=O)c2ccncc2)[C@@H](CO)O1)Nc1ccc(Cl)cc1	0	-	-	-	-
C[C@H]1CN([C@@H](C)CO)C(=O)c2cc(NC(=O)Nc3cccc4ccccc34)ccc2O[C@H]1CN(C)C	0	-	-	-	-
CCCN1C(=O)c2ccc(C(=O)Nc3cc(C)ccc3O)cc2C1=O	0	0	0	0	0
COc1cccc(OCc2nc3ccccc3c(=O)n2N)c1	47	0	0	-	0
CC(C)NC(=O)Nc1ccc2c(c1)CC(=O)N([C@@H](C)CO)C[C@H](C)[C@H](CN(C)S(=O)(=O)c1ccc(F)cc1)O2	0	-	-	-	-
CN1C(=O)c2cc(NC(=O)c3cccc(F)c3)ccc2OC[C@@H]2O[C@@H](CC(=O)Nc3ccccc3)CC[C@H]21	0	-	-	-	-
Cc1ncc([N+](=O)[O-])n1Cc1ccccc1	0	0	0	0	0
COC(=O)c1c(-c2ccc(OC)cc2)sc2ccc(OC)cc12	45.9	0	0	0	0
CC(C)(C)c1ccc(C(=O)N/N=C/c2cccc(Cl)c2)cc1	54	0	0	0	0
Cc1noc(C)c1S(=O)(=O)Nc1ccc2c(c1)CC(=O)N([C@@H](C)CO)C[C@H](C)[C@@H](CN(C)S(=O)(=O)c1cccs1)O2	0	-	-	-	-
COc1ccc(C2=NOC(C(=O)Nc3ccc(C(C)=O)cc3)C2)cc1OC (stereo not given)	0	0	0	0	0
COc1ccccc1NC(=O)Nc1nnc(C(C)C)s1	-	0	0	0	0
COc1ccc2[nH]c(O)c(N=NC(=O)c3ccc(NS(=O)(=O)c4cccs4)cc3)c2c1	44.2	0	0	0	0
SMILES	esBAF inh	697 NFkB inh	Jurkat NFkB inh	SMARCA2 activ	Gli-Sufu block
C[C@@H]1CN([C@H](C)CO)C(=O)c2cc(C#Cc3ccccc3F)cnc2O[C@H]1CN(C)C(=O)C1CCOCC1	0	-	-	-	-
CC(=O)N1CC[C@@H]2[C@@H](CO)Nc3ccc(C#Cc4ccccc4F)cc3[C@@H]21	0	-	-	-	-
C[C@@H]1CN([C@H](C)CO)C(=O)c2cc(NC(=O)CCCN(C)C)ccc2O[C@@H](C)CCCCO[C@@H]1CN(C)S(C)(=O)=O	0	-	-	-	-
CCC(CO)Nc1ccn2nc(-c3cccs3)cc2n1 (stereo not given)	55	-	-	0	-
N#Cc1c(NC(=O)c2ccccc2)sc2c1CCC2	-	0	0	0	0
COc1ccc(C)cc1NCc1cc(=O)oc2cc(-c3ccccc3)c(O)cc12	62	0	0	0	0
Cc1cccc(NC(=O)Oc2ccc(Cl)c3cccnc23)c1	51	-	-	0	-
O=C(Nc1ccc2ccccc2n1)c1ccccc1Br	51.7	0	0	0	0
COc1ccccc1NC(=O)NC(=O)c1ccccc1	62	0	0	0	0
COc1ccc(S(=O)(=O)N2Cc3ccccc3CC2C(=O)Nc2nccs2)cc1OC (stereo not given)	44	0	0	0	0
COCC(=O)Nc1ccc2c(c1)OC[C@@H](C)N(Cc1cccc(F)c1)C[C@@H](C)[C@H](OC)CN(C)C2=O	0	-	-	-	-
CCNC(=O)C[C@H]1CC[C@H]2[C@@H](COc3ccc(NC(=O)c4ccc(F)cc4)cc3C(=O)N2C)O1	0	-	-	-	-
CC(=O)c1ccc(OCc2cc(C(=O)N3CCOCC3)no2)cc1	61	0	0	0	0
CC(C)(C)OC(=O)N1CCN(C(=O)Nc2ccc3c(c2)OCCO3)CC1	47.8	0	0	0	0
O=C(C[C@@H]1CC[C@H]2[C@@H](COC[C@H](O)CN2Cc2cccc(-c3ccncc3)c2)O1)N1CCCCC1	0	-	-	-	-
O=C(NC1CCCC1)C1CCCN1C(=O)Nc1ccccc1 (stereo not given)	0	0	0	0	0
COc1ccc2c(C)cc(=O)oc2c1	0	-	-	0	0
CCN1CCCC1CNC(=O)c1cc(COc2ccc(C)c(C)c2)on1 (stereo not given)	45	0	0	0	0
O=C(C[C@H]1C[C@@H]2c3cc(NS(=O)(=O)c4ccc(F)cc4)ccc3O[C@@H]2[C@@H](CO)O1)NCc1cc(F)ccc1F	0	-	-	-	-
Cc1cc(OCC(=O)N(C)Cc2ccccc2)ccc1Br	43	0	0	0	0
C=CCS/C(=N\n1cnc2ccccc2c1=O)N1CCCCC1	53	0	0	0	0
COc1ccccc1N=Nc1[nH]c2ccc(C)cc2c1O	-	0	0	7.9	0
Cc1onc(-c2ccccc2)c1C(=O)N1CCCN2C(=O)c3ccccc3C21 (stereo not given)	0	0	0	0	0
CCNC(=O)C[C@H]1CC[C@H]2[C@@H](COc3ccc(NC(=O)Nc4cccc(C#N)c4)cc3C(=O)N2C)O1	0	-	-	-	-
C[C@@H]1CCCCO[C@@H](CN(C)S(=O)(=O)c2ccc(Cl)cc2)[C@H](C)CN([C@@H](C)CO)C(=O)c2cc(NC(=O)Nc3ccc4c(c3)OCO4)ccc2O1	0	-	-	-	-
SMILES	esBAF inh	697 NFkB inh	Jurkat NFkB inh	SMARCA2 activ	Gli-Sufu block
CC(C)NC(=O)N(C)C[C@@H]1Oc2cc(C#Cc3ccc(F)cc3)ccc2S(=O)(=O)N([C@@H](C)CO)C[C@H]1C	0	-	-	-	-
O=C(NC1CCCC1)c1cc(-c2cccc(Cl)c2)on1	78.1	0	0	0	0
CCOC(=O)CCc1c(C)nc2cc(-c3ccc(Cl)cc3)[nH]n2c1=O	0	0	0	0	0
COc1ccc(-c2csc(NC(=O)CSc3nc(SC)ns3)n2)cc1	67	0	0	0	0
CC(=O)c1cccc(NC(=O)c2cc(C(C)C)on2)c1	0	0	0	0	0
C[C@@H]1CN([C@H](C)CO)C(=O)c2cc(-c3ccccc3F)cnc2O[C@@H]1CN(C)Cc1ccc(F)cc1	0	-	-	-	-
Cc1cc(NC(=O)c2cccc(Br)c2)n[nH]1	47	0	0	0	0
CCOc1cccc(C(=O)Nc2ccc(N(CC)CC)cc2)c1	44	0	0	0	0
Cc1cc(N2CCCC2)ccc1/C=C1\NC(=S)N(C)C1=O	85	0	0	0	0
O=C(O)c1c2c(nc3ccccc13)/C(=C/c1ccc(OC(F)F)cc1)CCC2	59	0	0	0	0
Cc1ccc(NC(=O)C2COc3ccccc3O2)c(C)c1 (stereo not given)	45.0	0	0	0	0
